# Compound activity from PubChem.
# ELG1 repair inh = ELG1-dependent DNA repair inhibition; Potency, µM (top dose mostly 46.1 µM), without a hit: at the highest dose activity change, negative = inhibition, hits mostly inhibitors; HEK293T ELG1-luciferase reporter, luminescence, 16 h; DNA damage induced by 5-fluorouridine; AID 504467; 330,000 tested, 2.3% active; also: nearly all actives have a fitted effect of over 55% in size
#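 Quantitative HTS, concentration-response format. 2,000 cells/well co-treated with 5-fluorouridine and compound, 16 hr in 5% CO2 at 37 °C; ONE-Glo luminescence read after 30 min.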
# TDP1 cell CPT = growth inhibition of DT40 Tdp1-/-;hTDP1 cells with camptothecin (screen for TDP1 inhibitors); chicken DT40 Tdp1-/-;hTDP1 cells + 20 nM CPT, ATP luminescence, 48 h; Potency, µM (series often up to 46.2 µM), for inactives: at the highest dose activity change, negative = growth inhibition, hits mostly inhibitors; 420,000 tested, 12% active; AID 686979; also: nearly all actives have a fitted effect of over 55% in size
#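 Chicken DT40 Tdp1-/- cells stably complemented with human TDP1 were seeded at 400 cells/well in medium containing 20 nM camptothecin, exposed to pin-transferred compounds, and grown at 37 °C for at least 48 hr. Viability was read as ATP luminescence.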
# RORg inh = ROR gamma (mouse) transcription inhibition; 310,000 tested, 5.4% active; Drosophila S2 Gal4-RORgamma UAS-luciferase reporter, 20 h; P51450; Potency, µM (series often up to 53.6 µM), for inactives: at the top dose activity change, negative = inhibition, actives largely listed as inhibitors; also: nearly all actives have a fitted effect of over 60% in size
# Target sequence (P51450 whole entry, looked up, the tested form may be a part): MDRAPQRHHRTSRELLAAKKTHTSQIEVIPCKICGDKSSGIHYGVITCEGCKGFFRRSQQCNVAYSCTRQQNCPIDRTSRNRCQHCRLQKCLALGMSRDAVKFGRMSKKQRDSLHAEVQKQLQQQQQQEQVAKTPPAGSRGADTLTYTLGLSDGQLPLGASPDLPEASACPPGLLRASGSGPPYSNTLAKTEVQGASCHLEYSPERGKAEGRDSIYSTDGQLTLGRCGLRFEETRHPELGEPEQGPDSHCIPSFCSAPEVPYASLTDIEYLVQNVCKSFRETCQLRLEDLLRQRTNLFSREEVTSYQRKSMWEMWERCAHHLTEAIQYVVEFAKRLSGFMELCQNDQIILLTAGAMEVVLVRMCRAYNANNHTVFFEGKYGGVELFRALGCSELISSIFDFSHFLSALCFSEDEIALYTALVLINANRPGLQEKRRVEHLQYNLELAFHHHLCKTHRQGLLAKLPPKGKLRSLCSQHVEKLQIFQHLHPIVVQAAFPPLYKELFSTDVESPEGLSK
#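 In this cell-based reporter format, copper sulfate (700 uM final) drives Gal4–ROR gamma fusion expression from a metallothionein promoter in Drosophila Schneider cells; compounds preincubated 1 hr, reporter read after 20 hr at ambient temperature.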
# DT40 TDP1 no CPT = qHTS for Inhibitors of human tyrosyl-DNA phosphodiesterase 1 (TDP1): qHTS in cells in absence of CPT; DT40 Tdp1-/- hTDP1 cells, no CPT, ATP luminescence, 48 h; Potency, µM (doses to about 46.2 µM), for inactives: top-dose activity change, negative = growth inhibition, actives largely listed as inhibitors; 420,000 tested, 15% active; AID 686978, 2013; also: nearly all actives have a fitted effect of over 55% in size
#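 Growth of hTDP1-complemented DT40 Tdp1-knockout cells is measured by ATP luminescence after at least 48 hr compound exposure at 37 °C, with DMSO substituting for the 20 nM CPT used in the parallel screen.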
# ALOX12 inh = ALOX12 (human) lipoxygenase inhibition. purified 12hLO, xylenol orange hydroperoxide absorbance. Potency, µM (series often up to 108 µM), inactives show top-dose activity change, negative = inhibition, most hits filed as inhibitors. 580,000 tested, 1.1% active. P18054
#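 Purified human 12hLO at 150 nM in 25 mM Hepes, 0.01% Triton X-100, pH 7.0, preincubated 15 min at room temperature with compound. Reaction started with 40 uM arachidonic acid, 30 min at room temperature. Hydroperoxide measured by Fe-xylenol orange, 573/405 nm absorbance ratio.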
# VP16 counter = Gal4-VP16 reporter inhibition counter-screen. Drosophila S2 Gal4-VP16 UAS-luciferase, luminescence, 20 h. Potency, µM (top dose mostly 53.6 µM), inactives show at the top dose activity, negative = inhibition, usual class: inhibitors. 310,000 tested, 3.5% active. AID 2546;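 also: Gal4-VP16 expression switched on by copper sulfate through the metallothionein promoter; nearly all actives have a fitted effect of over 50% in size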
# Starred values were filed as active, the others as inactive; ? = inconclusive; . = not tested or not shown; [ ] = remark or other dose. An excerpt weighted towards active compounds, which were near 15% of everything screened. Calls follow the shape of the dose curve; as a rule, active = well fitted curve in the direction sought with a large enough effect; inconclusive = small, poorly fitted or top-dose-only effect, or another doubt; inactive = no such curve, though single readings can be large; an effect the other way counts as inactive or inconclusive. % is scaled to controls: 0 for no effect and ±100 for the full control effect; potency is read from the fitted curve at half-maximal effect.
SMILES,ELG1 repair inh,TDP1 cell CPT,RORg inh,DT40 TDP1 no CPT,ALOX12 inh,VP16 counter
CC1=NN(C(N)=S)C(=O)C1N=Nc1cccc(C)c1 (centres undefined),0.3%,3.26µM*,6.1%,5.8µM*,-11.7%,-0.5%
COc1ccc(-c2noc(-c3cc(C(C)C)[nH]n3)n2)cc1,.,20.6µM*,.,18.4µM*,0.4%,.
CC(=Nc1ccc([N+](=O)[O-])cc1)N(C)C,.,.,.,.,-23.1%,.
CC1(C)N=C(N)N=C(N)N1CCCCc1ccccc1,.,2.06µM*,.,0.517µM*,-9.5%,.
CC(=O)NC(NC(=S)Nc1ccc(N=Nc2ccccc2)cc1)C(Cl)(Cl)Cl (centres undefined),7.9%,?,7.08µM*,?,-14.0%,5.01µM*
Cc1c(F)cccc1NC(=O)N1CC(c2nnc(-c3ccncc3)o2)C2(CCOCC2)C1 (centres undefined),.,.,.,.,33.8%,.
C[C@H]1[C@@H]2[C@@H](O)C([C@H](C)C(=O)NCc3cccs3)CC[C@@]2(C)CC[C@@H]1NC(=O)C1CCCCC1 (some centres undefined),.,.,.,.,54.3%,.
CC(C)c1ccc(NC(=S)NN(c2ccccc2)c2ccccc2)cc1,?,13µM*,3.16µM*,25.9µM*,39.8µM*,5.01µM*
Cc1ccc(C)c(S(=O)(=O)c2nnn3c2nc(NC(C)C)c2sccc23)c1,.,23.1µM*,.,?,-29.0%,.
COc1cccc(NC(=O)CSc2c3c(nc4ccccc24)CCCC3)c1,18.2%,23.1µM*,?,20.6µM*,-18.1%,?
CN(CCC1CCOCC1)C(=O)c1ccc2oc(-c3cccc(F)c3)nc2c1,.,.,.,.,22.5%,.
Cc1cnc(CCNC(=O)C2CCCC2)n1C1CC1,.,.,.,.,66.2%,.
COc1ccc(NC(=O)CSc2nc3ccc(OC)cc3[nH]2)cc1,-1.4%,-6.7%,?,-4.3%,-9.8%,19.8%
O=C(NCCN1CCN(C(=O)c2ccc(Cl)cc2)CC1)c1ccc(Cl)cc1,.,.,.,.,-29.3%,.
COC(=O)c1ccc2nc(-c3ccc(F)cc3)c(Cc3ccccc3)n2c1,.,16.4µM*,.,23.1µM*,?,.
CCn1c(SCC(=O)Nc2ccccc2C(=O)OC)nnc1-c1ccc(N)cc1,?,-12.9%,1.9%,-11.0%,-8.0%,1.2%
Cc1cc(C)c(OCCNC(=O)c2ccccc2Sc2ccccc2C#N)c(C)c1,?,18.4µM*,?,?,-11.8%,-24.9%
CCOC(=O)C1(Cc2ccccc2)CCN(CC2CC=CCC2)CC1 (centres undefined),-2.6%,-13.6%,-0.8%,?,-11.1%,-12.0%
Cc1ccccc1-n1c(-c2cccnc2)n[nH]c1=S,.,9.3%,?,-8.8%,?,15.2%
COc1cccc(C#CC2=CC(=O)C[C@H](c3ccc(F)cc3)C2)c1,.,13µM*,.,8.2µM*,-70.2%,.
O=C1/C(=C\c2ccc([N+](=O)[O-])cc2)CCc2ccccc21,?,-29.7%,-14.5%,?,-13.7%,?
COc1ccc(C(=O)Cn2nnc(-c3ccccc3NC(=O)c3ccco3)n2)cc1,?,?,-9.3%,8.2µM*,0.0%,-5.8%
CN1CCN(c2ncc3nc(-c4cccs4)c(=O)n(CCc4ccccc4)c3n2)CC1,.,-12.8%,-16.1%,-29.2%,0.0%,8.7%
CC(C)C(=O)N1CCN(c2ccc(NC(=O)c3ccc4c(c3)OCCO4)cc2)CC1,17.3%,4.4%,-20.5%,0.5%,-20.4%,-2.5%
COc1cccc(-c2ccc3c(N)c(C(=O)c4ccc(Cl)cc4)sc3n2)c1,.,8.2µM*,.,7.31µM*,-19.2%,.
SMILES,ELG1 repair inh,TDP1 cell CPT,RORg inh,DT40 TDP1 no CPT,ALOX12 inh,VP16 counter
CCOC(=O)C1CCN(C(=O)C2COC3(CCC(C)CC3)N2C(=O)c2ccccc2F)CC1 (centres undefined),.,.,.,.,-4.9%,.
CN(CCCN1CCCCCC1)c1nc(-c2ccncc2)nc2c1cnn2C,.,.,.,.,83.2%,.
O=C(c1ccc(CNS(=O)(=O)c2cccc(Cl)c2)cc1)N1CCCCC1,?,16.4µM*,44.1%,14.6µM*,0.3%,-12.1%
Cc1cccc(NC(=O)c2nc[nH]c2C(=O)NCCCCCCNC(=O)c2[nH]cnc2C(=O)Nc2cccc(C)c2)c1,9.2µM*,11.6µM*,.,23.1µM*,14.3%,.
Cc1ccc(NC(=O)CSc2c3c(nc4ccccc24)CCCC3)cc1F,.,?,.,14.6µM*,-29.2%,.
O=C(Nc1nc(-c2cccs2)cs1)c1cccc(S(=O)(=O)N2CCCCC2)c1,?,?,-6.3%[0.365 µM],25.9µM*,?,.
CC(C)Oc1ccc(Nc2cc3c(cn2)cc(-c2cccnc2)n3C)cc1,.,.,.,.,-38.0%,.
COc1ccccc1N1CCN(Cc2cnc3ccc(Cl)cn23)CC1,0.3%,23.1µM*,-0.4%,13µM*,25.9%,-4.5%
COc1ccc(-c2csc3nc(-c4ccc(C)cc4)oc(=O)c23)cc1OC,9.2%,9.2µM*,-6.5%,10.3µM*,1.4%,?
NC(=O)C1CCN(C(=O)COc2ccc3ccccc3c2Br)CC1,18.2%,0.0%,1.78µM*,-16.4%,?,?
Cc1[nH]c2ccc(Br)cc2c(=S)c1C/C=C/Cl,?,?,7.94µM*,?,?,-17.0%
Cc1cc(C)nc(/N=C(\N)Nc2ccc(OCCC(C)C)cc2)n1,-15.3%,9.2µM*,?,11.6µM*,-32.3%,-29.5%
O=C(NCC(O)COc1cccc(C(F)(F)F)c1)C1CCC1 (centres undefined),.,.,.,.,7.3%,.
Nc1n[nH]c2c1C1(CCCC1)Cc1ccccc1-2,?,-13.6%,?,?,-4.6%,-11.2%
Cc1[nH]n(-c2ccccc2)c(=O)c1/C=N/O,13.4%,-19.7%,2.51µM*,-19.2%,10.4%,3.55µM*
CO[C@H]1C(=O)N(C2CCN(S(=O)(=O)Cc3ccccc3)CC2)[C@H]1c1ccncc1,.,.,.,.,42.5%,.
Cc1ccc(C(NC(=O)c2ccccc2)c2cccnc2)cc1C (centres undefined),.,.,.,.,-1.7%,.
O=C(O)CCC(=O)N1CCc2cc(S(=O)(=O)NCc3ccc(F)cc3)ccc21,.,-5.3%,.,-9.5%,-3.0%,.
NS(=O)(=O)c1cccc(NC(=O)COc2ccc([N+](=O)[O-])cc2)c1,?,?,34.2%,-25.7%,-2.0%,-3.8%
COc1cc(OC)cc(-c2nc(-c3cccs3)no2)c1,?,4.0%,23.9%,-16.6%,-3.2%,-22.0%
COC(=O)c1cc(-c2cccc(OC)c2)nc2ccccc12,.,.,.,.,0.4%,.
CCc1cccc(OCC(=O)NC(CC(C)C)C(=O)N(C)C)c1 (centres undefined),.,.,.,.,11.4%,.
